Data as given in PubChem BioAssay.

How the values were obtained:
[1] = test system: Human papillomavirus type 1a protein E7 (residues 44-93); experiment: HPV1a E7 fragment binders on microarrays, primary screen, biochemical, small-molecule microarray, residues 44-93, 635 nm fluorescence (AID 1108); details: small-molecule microarray binding, fluorescence 635 nm; higher = more signal;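 further: E7 fragment applied at 1 µg/mL in TBST for 1 h at 4 C; score combines spot fluorescence with its signal to noise ratio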
[2] = modulators of HCV replicon luciferase signal, primary screen, HCV replication inhibitor project, Huh7 cells, luciferase reporter (AID 1109); details: 48 h, higher = more signal;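 further: huh7 hepatoma cells harbouring a luciferase neomycin HCV replicon reporter; luciferase luminescence as measure of HCV replicon replication; test concentration not given here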
[3] = target: Left-right determination factor 2 (Homo sapiens) (UniProt O00292); experiment: LEFTY2 binders on small-molecule microarrays, primary screen, biochemical, small-molecule microarray, 635 nm fluorescence scan (AID 1110); details: LEFTY2 binding, higher = more signal
Sequence of Left-right determination factor 2 (Homo sapiens) (O00292 whole entry, looked up): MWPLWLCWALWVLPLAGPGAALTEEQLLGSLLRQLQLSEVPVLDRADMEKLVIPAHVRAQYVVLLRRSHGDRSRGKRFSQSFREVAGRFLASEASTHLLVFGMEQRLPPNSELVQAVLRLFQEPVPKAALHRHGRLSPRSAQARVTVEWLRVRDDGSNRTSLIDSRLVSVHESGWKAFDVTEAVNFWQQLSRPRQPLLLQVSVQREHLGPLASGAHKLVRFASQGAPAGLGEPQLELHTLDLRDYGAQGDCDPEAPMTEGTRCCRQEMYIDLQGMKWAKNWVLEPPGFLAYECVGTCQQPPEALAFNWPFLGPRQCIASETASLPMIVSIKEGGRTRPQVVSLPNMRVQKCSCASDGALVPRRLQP

[4] = target: Calmodulin-1 (Homo sapiens) (UniProt P0DP23); experiment: CALM1 binders on microarrays, EGTA buffer, profiling panel, biochemical, small-molecule microarray, Cy5-labelled CALM1 (AID 1111); details: Cy5-CALM1 binding fluorescence, higher = more signal;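 further: labelled calmodulin applied in Tris saline Tween buffer holding calcium plus EGTA and DTT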
[5] = target: Calmodulin-1 (Homo sapiens) (UniProt P0DP23); experiment: calcium-bound CALM1 binders on microarrays, profiling panel, artefact control for SMM control-protein annotation, biochemical, small-molecule microarray, Cy5-labelled CALM1, plus calcium (AID 1112); details: Cy5-CALM1 binding fluorescence, higher = more signal;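 further: score merges spot fluorescence with signal to noise from triplicate slides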
[6] = small-molecule microarray binders of probe aWnt5a, primary screen, biochemical, biotinylated probe, 635/667 nm fluorescence (AID 1113); details: higher = more signal;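 further: score merges 667 nm fluorescence intensity with signal-to-noise per printed feature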
[7] = small-molecule microarray binders of probe aShh, primary screen, biochemical, biotinylated probe, 635/667 nm fluorescence (AID 1114); details: higher = more signal;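 further: probe is biotin-labelled aShh protein from a stem cell growth factor screen; measures binding of labelled protein to compounds printed on the slide; score merges feature fluorescence at 667 nm with signal-to-noise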
[8] = small-molecule microarray binders of probe aNog, primary screen, biochemical, biotinylated probe, 635/667 nm fluorescence (AID 1115); details: higher = more signal;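 further: probe is biotinylated aNog protein used at 0.15 µg/mL for 1 h at 4 C; z-score combines 667 nm fluorescence of each spot with its signal to noise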
[9] = target: Torsin-1A-interacting protein 1 (Homo sapiens) (UniProt Q5JTV8); experiment: LAP1 binders from COS7 cell lysate, primary screen, small-molecule microarray, 635/667 nm fluorescence (AID 1116); details: COS7-hLAP1 lysate binding, 635 nm fluorescence, higher = more signal
Sequence of Torsin-1A-interacting protein 1 (Homo sapiens) (Q5JTV8 whole entry, looked up): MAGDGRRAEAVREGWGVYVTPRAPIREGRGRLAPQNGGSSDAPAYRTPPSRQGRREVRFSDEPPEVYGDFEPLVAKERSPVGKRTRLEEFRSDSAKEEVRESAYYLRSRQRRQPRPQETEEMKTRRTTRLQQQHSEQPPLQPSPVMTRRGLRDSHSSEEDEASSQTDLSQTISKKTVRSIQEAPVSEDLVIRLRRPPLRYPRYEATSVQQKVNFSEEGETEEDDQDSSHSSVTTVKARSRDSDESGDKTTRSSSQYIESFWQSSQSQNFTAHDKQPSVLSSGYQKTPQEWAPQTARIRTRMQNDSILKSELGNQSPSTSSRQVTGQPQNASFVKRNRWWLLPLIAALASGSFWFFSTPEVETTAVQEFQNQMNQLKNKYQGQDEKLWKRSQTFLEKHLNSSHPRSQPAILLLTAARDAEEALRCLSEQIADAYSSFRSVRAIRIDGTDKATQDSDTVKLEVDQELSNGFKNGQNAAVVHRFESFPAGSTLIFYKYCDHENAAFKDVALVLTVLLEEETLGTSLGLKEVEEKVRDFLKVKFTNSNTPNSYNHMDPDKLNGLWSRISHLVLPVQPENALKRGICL

[10] = target: Alpha-bungarotoxin (Bungarus multicinctus) (UniProt P60615); experiment: alpha-bungarotoxin binders on microarray, profiling panel, artefact control for SMM control protein annotation, biochemical, small-molecule microarray, Alexa647 label, 635/667 nm fluorescence (AID 1117); details: alpha-BTX-A647 binding fluorescence, higher = more signal
Sequence of Alpha-bungarotoxin (Bungarus multicinctus) (P60615 whole entry, looked up): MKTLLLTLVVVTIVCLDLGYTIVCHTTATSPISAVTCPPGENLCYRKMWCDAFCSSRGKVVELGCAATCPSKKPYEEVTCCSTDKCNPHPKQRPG

Compound	composite z-score [1]	z-score [2]	composite z-score [3]	composite z-score [4]	composite z-score [5]	composite z-score [6]	composite z-score [7]	composite z-score [8]	composite z-score [9]	composite z-score [10]
C#CCOC(=O)N[C@H](C=CCCCC)c1ccccc1	-0.0543	-0.498	-0.0624	0.44	0.368	-0.0888	0.413	1.52	1.51	-0.194
Cc1ccc(-c2cccc(=O)o2)cc1	-1.01	0.488	0.418	-1.18	-0.802	-0.145	-0.138	0.11	-0.101	-0.391
CCCC=C(CCC)[C@@H](NS(=O)(=O)CC)c1ccccc1	1.37	-2.68	-0.0866	1.37	0.855	0.0516	0.949	1.26	0.806	0.157
CC(C)(C)OC(=O)CC[C@]1(C(=O)O)COC(c2ccc(OCCCO)cc2)=N1	0.191	0.0847	-0.225	0.155	0.568	0.105	0.0326	0.609	0.672	-0.582
CN(C)CCCNC(=O)[C@@]1(Cc2ccccc2I)c2ccccc2C(=O)N(Cc2ccccc2Cl)[C@H]1c1ccc(CO)cc1	-0.93	-3.47	-1.3	1.48	0.775	0.157	-0.12	-0.784	0.461	1.27
COC(=O)C(CC#Cc1ccc2c(c1)[C@]1(C(=O)N2)[C@H](c2ccccc2OCCO)N2[C@H](c3ccccc3)[C@H](c3ccccc3)OC(=O)[C@H]2[C@@H]1C(=O)Nc1nc2ccccc2s1)C(=O)OC	1.41	-2.02	0.397	0.973	-0.196	-0.0239	0.233	-0.466	0.874	1.5
NC(=O)[C@H]1[C@@H]2C(=O)O[C@@H](c3ccccc3)[C@@H](c3ccccc3)N2[C@@H](c2ccc(O)cc2)[C@]12C(=O)Nc1ccc(C#CC3(O)CCCCCC3)cc12	1.45	-2.61	0.6	0.861	-0.227	-0.12	0.534	-0.327	1.49	1.49
COCCOC(=O)N1C(=O)[C@@]2(c3cc(C#CCC(C(=O)OC)C(=O)OC)ccc31)[C@H](c1ccc(OCCO)cc1)N1[C@H](c3ccccc3)[C@H](c3ccccc3)OC(=O)[C@H]1[C@@H]2C(N)=O	1.35	-1.12	0.535	1.61	0.193	-0.0718	0.0639	0.129	-0.189	0.992
OCCCC1=CC(c2cccs2)N(Cc2cccc(OC(F)(F)F)c2)CC1 (stereo not given)	-0.571	-2.1	-0.0424	-0.957	0.639	-0.13	-0.221	1.41	-0.0673	-0.0302
COc1cccc(C[C@H]2C[C@@H](CO[Si](C(C)C)(C(C)C)C(C)C)N3C(=O)[C@]4(C(C)=O)O[C@]23[C@H]2C(=O)N(C)C(=O)[C@H]24)c1	1.01	-3.15	0.717	0.293	-0.23	-0.0721	0.138	-0.158	0.102	0.866
COc1ccc([Si](C)(C)[C@@H]2[C@@H](CCO)O[C@]3(C(=O)N(Cc4ccccc4)c4ccc(N5CCCCC5=O)cc43)[C@H]2C)cc1	1.4	-5.21	0.489	0.972	0.0653	-0.122	-0.2	-0.352	0.678	1.08
CN1C(=O)C2C=CC(C(O)c3cccc4ccccc34)N(NC(=O)OC(C)(C)C)C2C1=O (stereo not given)	1.28	-0.602	-0.22	2.49	1.43	-0.0512	-0.0813	-0.125	2.66	1.19
C=CCOC(=O)[C@@H]1[C@H]2C(=O)O[C@H](c3ccccc3)[C@H](c3ccccc3)N2[C@H](c2ccc(OCCOC(=O)[C@H]3C[C@H]4C(=O)N[C@@H](Cc5ccccc5)C(=O)N4[C@H]3c3cccc(OCCO)c3)cc2)[C@@]12C(=O)Nc1ccc(I)cc12	0.88	-2.08	0.413	-0.573	-0.771	-0.0161	0.116	0.749	1.29	1.03
